# Measurements reported in PMC4336329 (PLoS ONE, 2015).
# About 14,000 (4.5%) of roughly 310,000 compounds showed an effect of 50% or more. Effects have a minus sign here. Shown is part of a subset that was picked to be rich in strong results.
# Target: human ether-à-go-go-related gene (hERG) potassium channel (human, UniProt Q12809)
# Assay: primary screen, population patch clamp on CHO cells stably expressing hERG; higher = less effect of the substance
# 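Further: peak tail current of the secondary pulse compared with the same well before compound.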
# Chain of human ether-à-go-go-related gene (hERG) potassium channel (Q12809 whole entry, looked up): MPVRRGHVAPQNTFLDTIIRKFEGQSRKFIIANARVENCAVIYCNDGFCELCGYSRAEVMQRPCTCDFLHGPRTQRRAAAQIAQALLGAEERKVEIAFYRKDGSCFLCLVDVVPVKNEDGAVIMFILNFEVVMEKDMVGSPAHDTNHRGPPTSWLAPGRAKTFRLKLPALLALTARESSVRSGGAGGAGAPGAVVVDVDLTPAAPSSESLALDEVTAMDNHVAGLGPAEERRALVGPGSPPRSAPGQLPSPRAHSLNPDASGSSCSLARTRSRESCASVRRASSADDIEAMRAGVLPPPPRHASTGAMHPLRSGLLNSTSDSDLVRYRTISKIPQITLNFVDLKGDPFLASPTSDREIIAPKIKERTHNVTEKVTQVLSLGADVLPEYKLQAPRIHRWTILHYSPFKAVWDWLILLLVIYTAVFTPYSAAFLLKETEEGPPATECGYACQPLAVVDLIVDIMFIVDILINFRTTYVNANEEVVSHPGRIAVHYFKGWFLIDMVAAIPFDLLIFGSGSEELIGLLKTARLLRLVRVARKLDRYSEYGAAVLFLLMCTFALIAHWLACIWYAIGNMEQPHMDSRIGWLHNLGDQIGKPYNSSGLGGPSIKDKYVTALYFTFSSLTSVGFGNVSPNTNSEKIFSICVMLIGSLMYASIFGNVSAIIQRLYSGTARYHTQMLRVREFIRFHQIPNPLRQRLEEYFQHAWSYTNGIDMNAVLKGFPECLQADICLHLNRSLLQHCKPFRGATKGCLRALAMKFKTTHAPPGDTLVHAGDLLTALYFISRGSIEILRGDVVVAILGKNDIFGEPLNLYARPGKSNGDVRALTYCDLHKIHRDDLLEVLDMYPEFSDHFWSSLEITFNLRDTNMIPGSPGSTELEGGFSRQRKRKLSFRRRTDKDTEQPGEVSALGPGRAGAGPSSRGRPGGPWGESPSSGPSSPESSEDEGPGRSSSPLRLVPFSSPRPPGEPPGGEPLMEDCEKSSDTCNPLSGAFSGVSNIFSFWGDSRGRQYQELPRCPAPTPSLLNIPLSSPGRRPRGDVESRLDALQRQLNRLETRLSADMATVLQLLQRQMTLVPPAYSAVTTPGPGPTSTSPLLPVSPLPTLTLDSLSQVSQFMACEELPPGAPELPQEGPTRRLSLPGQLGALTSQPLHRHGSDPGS
row,Structure (SMILES),"hERG current change (%, negative = inhibition) at 10uM [%]"
1,Cc1ccc(Oc2ncnc(N)c2[N+](=O)[O-])cc1C,31.8
2,Cc1ccsc1-c1nc(CN2C[C@@H](C)O[C@@H](C)C2)c(C)o1,17.5
3,CCc1ccccc1NC(=O)C1CCCN(c2ncnc3onc(-c4ccc(F)cc4)c23)C1 (centres unmarked),11.2
4,CC(C)(C)c1ccc(S(=O)(=O)N2CCC(c3nc4ccc(Cl)cc4[nH]3)CC2)cc1,-3.97
5,Cc1cccc(NC(=O)NCCN2CCN(c3ccccc3)CC2)c1C,-9.69
6,CCn1c(COc2cccc(C)c2)nnc1SCC(=O)Nc1cccc(C(=O)O)c1,9.41
7,O=C(NCc1ccco1)C1CCN(C(=O)c2ccc(Cl)cc2Cl)CC1,-0.217
8,COc1cc2c(cc1OC)CN(C(=O)C(C)(C)C)CC2,17.6
9,COc1ccc(-c2nnc(-c3ccc(N)cc3)o2)cc1,-5.64
10,COC(=O)c1ccc(/C=N/NC(=O)CC(=O)NCC(C)C)cc1,20.5
11,CCC(C)(C)NC(=O)C(c1ccncc1)N(Cc1ccc(C)cc1)C(=O)c1csnn1 (centres unmarked),-14.1
12,Cc1ccc(NC(=O)c2nc[nH]c2C(=O)N2CCc3ccccc3C2)cc1,18.8
13,COc1ccc(CCNC(=O)CCCCCN2C(=O)c3ccccc3C2=O)cc1,-28.6
14,O=C(NC1CCCC1)C(c1ccncc1)N(Cc1ccccc1)C(=O)Cc1cccs1 (centres unmarked),-14.1
15,Cc1nc2ccccn2c(=O)c1CCN1CCC(C(=O)c2ccc(F)cc2)CC1,-73.3
16,Cc1cccn2c(=O)c3cc(C(=O)NC4CCCC4)c(=N)n(C4CCCC4)c3nc12,-79.2
17,COc1ccc(CC(=O)N(C)C2CCCN(Cc3ccccc3F)C2)cc1OC (centres unmarked),-4.9
18,Cc1ccc(SCC(=O)OCC(=O)N(CC(C)C)C2CCS(=O)(=O)C2)cc1C (centres unmarked),-4.29
19,COc1ccc(C2C(C(=O)c3cccs3)=C(O)C(=O)N2c2nnc(C)s2)cc1OC (centres unmarked),1.32
20,CCOC(=O)c1ccc(-c2ccc3[nH]c4ccccc4c(=O)c3c2)cc1F,13
21,Cc1nc(N2CCN(c3ccccn3)CC2)c2c(C)c(C(=O)Nc3ccccc3F)sc2n1,-55.3
22,C=Cn1cc[n+](CC(=O)c2ccc(-c3ccccc3)cc2)c1.[Br-],7.91
23,CCCCNC(=O)Nc1c(C(=O)OCC)[nH]c2ccccc12,6.83

row,Structure (SMILES),"hERG current change (%, negative = inhibition) at 10uM [%]"
1,O=C(NC1CCCN(Cc2ccc(Cl)cc2)C1)C1CCC1 (centres unmarked),-13.6
2,CN(CC(=O)NCc1ccc(F)cc1)Cc1cccc(Cl)c1,4.92
3,c1ccc(C2=Nn3c(nnc3-c3cccnc3)SC2)cc1,-25.4
4,OCCC1CN(Cc2ccc3cc(Cl)ccc3n2)CCN1Cc1ccsc1 (centres unmarked),-65
5,O=C(CSc1nncn1-c1ccccn1)Nc1ccccc1Cl,4.16
6,CCOc1ccccc1NC(=O)COC(=O)CC(C)(C)CC1=NS(=O)(=O)c2ccccc2N1,-60.5
7,COc1ccc(C)cc1NS(=O)(=O)c1ccc2c(c1)CCN2C(C)=O,-17.2
8,CN(C)c1ccc(S(=O)(=O)N2CCCCC2)cc1NC(=O)CCNC(=O)c1ccc(Cl)cc1,-27.4
9,CCCOc1ccc(N2C(=O)CC(NCc3cccs3)C2=O)cc1 (centres unmarked),-18.6
10,CN(C)CCOC(=O)c1cn(Cc2ccccc2)c2ccccc12.Cl,-59.1
11,O=C(CCC(=O)c1ccc[nH]1)c1ccc(Cl)cc1,-5.4
12,O=C(C1=C[C@H](c2ccc3c(c2)OCO3)C[C@H](OCCCCO)O1)N1CCN(Cc2ccc3c(c2)OCO3)CC1,-69.1
13,Cc1ccc(SCC(=O)NCCCN2CCOCC2)cc1,15
14,COC(C[C@H]1O[C@H]1C(=O)[C@H](C)OCc1ccccc1)OC,14.5
15,CC(=O)N1CCN(c2ccc(NC(=O)c3ccc([N+](=O)[O-])cc3)cc2)CC1,1.37
16,COc1ccc(Cl)cc1NS(=O)(=O)c1cccc(C(=O)NCC(c2ccco2)N(C)C)c1 (centres unmarked),-2.01
17,COc1ccccc1N1CCN(CCCCOc2ccc(F)cc2)CC1.Cl,-72.8
18,CCOc1ccc(CC2NCCc3cc(OCC)c(OCC)cc32)cc1OCC (centres unmarked),-13.3
19,COC(=O)[C@@H]1C[C@@]2(O)[C@H](O)[C@H](O)[C@H](O)C[C@H]2N1Cc1ccc(C(F)(F)F)cc1,13.2
20,Cc1cccc(C(=S)N2CCOCC2)n1,5.42
21,CC(=O)c1ccc(NS(=O)(=O)Cc2ccccc2)cc1,3.41
22,Cc1cc(C(=O)Nc2ccc(C)c(S(=O)(=O)N3CCOCC3)c2)c(C)o1,-6.59
23,NC(=O)C1CCN(C(=O)c2ccc3c(c2)S(=O)(=O)c2ccccc2C3=O)CC1,2.8

row,Structure (SMILES),"hERG current change (%, negative = inhibition) at 10uM [%]"
1,C/C(Cn1nnc2ccccc21)=N\OC(=O)c1cc(F)c(F)cc1Cl,-80.5
2,COC(=O)c1cc(S(=O)(=O)NCC2CCN(Cc3cc(C)ccc3C)CC2)cn1C,-27.5
3,CC1CCN(C(=O)C2CCN(CCCc3ccccc3)CC2)CC1.O=C(O)C(=O)O,-62.3
4,C=CCn1c(SCC(=O)Nc2cc(C)nn2-c2ccccc2)nnc1C1CCCCC1,-14.1
5,COC(=O)c1sccc1-c1ccc(C(N)=O)o1,7.97
6,Cc1occc1C(=O)N1CCN(C(=O)C2CCCO2)CC1 (centres unmarked),-12.2
7,CC(=O)Nc1ccc(Nc2nnc(-c3ccc(O)cc3)c3ccccc23)cc1,10.2
8,CC(C)(CN1CCCCC1)NS(=O)(=O)c1ccc(Cl)cc1,-13.4
9,O=C(O)CCC(=O)N1N=C(c2ccco2)CC1c1ccco1 (centres unmarked),-78.1
10,COc1cccc(CN2CCN(Cc3cccc4nonc34)CC2CCO)c1 (centres unmarked),-66.3
11,CCCc1ccc(-c2cc(C(=O)NC3=NCCS3)c3ccccc3n2)cc1,-2.06
12,Cc1ccc(C)c(S(=O)(=O)N2CCCC2CNC(=O)C(=O)NCC2CCCO2)c1 (centres unmarked),-15.5
13,CCCN1CCN(CCCNC(=O)C2CCN(c3nnc(-n4cccc4)s3)CC2)CC1,-14.4
14,O=C(O)C(=O)O.O=C(c1ccco1)N1CCN(Cc2cccc3ccccc23)CC1,-24.3
15,Cc1cc(C)c(C#N)c(N2CCCC2)n1,5.67
16,O=C(Nc1nc(-c2cc(Cl)sc2Cl)cs1)c1ccc(Br)s1,-6.05
17,CCc1c(C)c(C#N)c2nc3ccccc3n2c1Nc1c(C)n(C)n(-c2ccccc2)c1=O,-5.49
18,Cc1cc(C)cc(OCC(=O)NNC(=O)c2ccccn2)c1,-34.6
19,CCN(Cc1ccncc1)C(=O)c1ccc(C)o1,-0.494
20,COc1c(O)cccc1[C@@H](O)C1CCN(CCc2ccc(F)cc2)CC1,-55.8
21,Clc1ccc(-n2ncc3c(NCCCn4ccnc4)ncnc32)cc1,-26.1
22,COc1ccc(N2CCN(C(=O)c3cn(CC4CCCCC4)nn3)CC2)cc1,-14.3
23,O=C(c1cccs1)c1ccc(-c2cccs2)s1,1.57

row,Structure (SMILES),"hERG current change (%, negative = inhibition) at 10uM [%]"
1,O=C(CCN1C(=O)C2C3C=CC(C3)C2C1=O)Nc1ccccc1 (centres unmarked),21.1
2,O=C(CSc1ccc([N+](=O)[O-])cn1)Nc1ccc(N2CCOCC2)c(Cl)c1,-33.2
3,O=C(Cc1cc(=O)[nH][nH]1)N/N=C/C=C/c1ccccc1,8.93
4,Cc1ccc(C)c2sc(N)nc12,22.6
5,O=C(O)c1cccc2c1/C(=N/Nc1ccc([N+](=O)[O-])cc1[N+](=O)[O-])c1ccccc1-2,19.7
6,O=C(CCC(=O)N1CCOc2ccc(Cl)cc21)NCCCN1CCN(Cc2ccccc2)CC1,-73.2
7,CN(C)CCCN1C(=O)c2cccc3c([N+](=O)[O-])ccc(c23)C1=O,-27.7
8,CCOC(=O)N1CCC(N2CCN(Cc3ccc(F)c(F)c3)C(CCO)C2)CC1 (centres unmarked),-44.7
9,Fc1cccc2sc(Nc3nc4cc5c(cc4s3)OCO5)nc12,20.3
10,Cc1cc(C=C2C(=O)c3ccccc3C2=O)c(C)n1-c1ccc(C(=O)O)cc1,1.68
11,Cc1cccc(CN(C)CCc2ccccn2)c1,-15.3
12,CN(c1ccccc1)S(=O)(=O)c1ccc(C(=O)NCCc2ccc(F)cc2)cc1,-21.1
13,Cc1ccc(-c2cc(C(=O)N3CCN(c4ccccc4O)CC3)c3ccccc3n2)o1,-70.9
14,CCOCC(=O)N1CCN(c2ccc(F)cc2)CC1,-15.9
15,CCOC(=O)N1CCN(Cc2nc(N)nc(Nc3ccc(Cl)cc3)n2)CC1,-72.4
16,COc1ccc(CCN2CC(C(=O)N(C)Cc3ccccc3OC)CCC2=O)cc1 (centres unmarked),-29.4
17,CS(=O)(=O)N1N=C(c2cccs2)CC1c1ccccc1 (centres unmarked),-11.3
18,O=C(Nc1ccccc1N1CCCC1)c1ccc(F)c(S(=O)(=O)N2CCOCC2)c1,-22.5
19,COc1ccc(N=Cc2c(O)[nH]c3ccccc23)cc1,0.417
20,O=C(Cc1ccsc1)N1CCN(S(=O)(=O)c2cc(C(F)(F)F)cc(C(F)(F)F)c2)CC1,1.69
